# Test results: PubChem BioAssay (NCI)
# This is part of a sample that, as a whole, favours compounds with a hit. Of some 83,000 tested, about 20% had one in any assay.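 Activity criterion: percent growth below 10, measured after cells in 96-well plates were exposed to a single compound concentration for 48 hours.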 Values without a mark were called inactive. Activity calls are given as the source filed them.
# Key:
# Experiment in all cases: NCI-60 one-dose screen, 48 h (100 = growth as untreated, 0 = no growth, -100 = all killed)
# Conditions in all cases: 10 µM unless noted
# DU-145 prostate = tested on: DU-145 prostate
# K-562 leukemia = tested on: K-562 leukemia
# MALME-3M melanoma = tested on: MALME-3M melanoma
# MDA-MB-231 breast = tested on: MDA-MB-231 breast
# RXF 393 renal = tested on: RXF 393 renal
# SF-268 CNS = tested on: SF-268 CNS
# SF-295 CNS = tested on: SF-295 CNS
# SF-539 CNS = tested on: SF-539 CNS
# UACC-257 melanoma = tested on: UACC-257 melanoma
# M14 melanoma = tested on: M14 melanoma
Structure (SMILES),growth (DU-145 prostate),growth (K-562 leukemia),growth (MALME-3M melanoma),growth (MDA-MB-231 breast),growth (RXF 393 renal),growth (SF-268 CNS),growth (SF-295 CNS),growth (SF-539 CNS),growth (UACC-257 melanoma),growth (M14 melanoma)
CC12CCC3c4ccccc4CCC3(CO1)C2 (stereo not given),121%,99.9%,95.1%,124%,93.4%,107%,77.2%,104%,110%,128%
COC(=O)/C=C1/SC(=Nc2ccc(C)cc2)N(CCc2c[nH]c3ccc(O)cc23)C1=O,26.9%,11.8%,77.4%,59.3%,47.7%,56.3%,76.8%,42.9%,50.2%,34.1%
CN(C)c1ccc(/C=C/C(=O)c2ccc(-n3cc(CN4CCN(c5cc6c(cc5F)c(=O)c(C(=O)O)cn6C5CC5)CC4)nn3)cc2)cc1,51.7%,21.9%,89.2%,65.3%,45%,35.7%,81.2%,27.9%,88.3%,60.9%
Oc1c(Cl)cc(Cl)c2ccc(Cn3cc(-c4cc(C(F)(F)F)cc(C(F)(F)F)c4)nn3)nc12,21.9%,6.87% (active),-13.2% (active),87%,-12.8% (active),77.2%,106%,43.3%,49.9%,47.8%
COc1cc(-c2csc(NC(=O)c3cc(-n4cnc(C)c4)cc(C(F)(F)F)c3)n2)cc(OC)c1OC,56.4%,26.8%,67.7%,61.3%,66.7%,68.6%,57.9%,90.9%,81.9%,66.7%
NC(=O)c1c(NC(=O)c2ccccc2)sc2c1CCC(=O)C2,35%,5.24% (active),7.31% (active),0.799% (active),18.7%,17.7%,33.4%,16.1%,4.86% (active),20.9%
O=C(CI)NC1Oc2ccccc2-c2oc(=O)c(-c3ccccc3)cc21 (stereo not given),-93.8% (active),-13% (active),-77.1% (active),-68.8% (active),-89.4% (active),-72.2% (active),87.4%,-89.5% (active),77.3%,-39.8% (active)
C#CCOc1ccc2ncnc(Nc3ccc(NC(=O)CCl)cc3)c2c1,18.1%,0.218% (active),-74.5% (active),-0.398% (active),-59.9% (active),-7.47% (active),60.6%,-81.8% (active),38.8%,4.03% (active)
CN(C)CCCC1(c2ccc(F)cc2)OCc2cc(-c3cncc4ccccc34)ccc21 (stereo not given),48.5%,1.06% (active),-85% (active),38.3%,20.1%,49.5%,17.8%,54.9%,-64.5% (active),-56% (active)
COc1cccc([C@H]2c3[nH]c4ccccc4c3C[C@H]3C(=O)N(CCCCCCC(=O)NO)CC(=O)N23)c1,76.9%,27%,24.3%,68.7%,75%,88.4%,87.5%,60.6%,51.6%,59.6%
c1cnc2[nH]cc(-c3csc(-c4cn(CCCN5CCOCC5)c5ccccc45)n3)c2c1,82%,1.22% (active),61.1%,27.1%,24.9%,52.3%,16.7%,52.9%,85%,14.5%
CN1CCN(c2ccc(NC(=O)c3nc4ccc5[nH]ncc5c4c4c3CCCC4)cc2C(F)(F)F)CC1,-27.9% (active),7.04% (active),33.1%,45.8%,72.3%,78%,97.9%,89.6%,98.7%,79.5%
Fc1ccc(-c2nn(-c3ccccc3)cc2-c2nc3ccccc3o2)cc1,90.1%,37.5%,63.6%,59.1%,105%,58.5%,45.4%,91.7%,102%,48.2%
CCC(=C(c1ccc(OCCN2CCCC2)cc1)c1ccc(OCCN2CCCC2)cc1)c1ccc(Cl)cc1,26.4%,-21.2% (active),-82.1% (active),-70.9% (active),13.7%,49.8%,-61.9% (active),-88.4% (active),-58% (active),-75% (active)
CN(C)CCCn1c2c(c3ncccc3c1=O)C(=O)c1ccccc1-2,39.3%,24.7%,61.9%,63.6%,57.3%,42.3%,50.7%,21%,72.8%,48.6%
Cc1nc2c(=O)[nH]c(SCC(=O)Nc3cccc(F)c3)nc2[nH]c1=O,109%,101%,105%,101%,106%,102%,103%,101%,98.9%,96.1%
O=C(O)CCCN1C(=O)/C(=C/C(Cl)=C/c2ccccc2)SC1=S,18.9%,14.7%,-2.99% (active),38.1%,-16.5% (active),56.1%,49.5%,10%,40.8%,9.62% (active)
COCCn1cc(-c2nc(-c3cc4cccnc4n3CCOC)cs2)c2cc(OC)ccc21,72.4%,0.391% (active),119%,23.7%,66.3%,74.2%,74.2%,62.6%,94.7%,69.4%
O=C(Nc1cc(Cl)ccc1O)c1ccc(Nc2ccnc(C(F)(F)F)c2)cc1,42.9%,5.89% (active),60.5%,68.1%,98.9%,69.1%,-7.57% (active),80.4%,78%,46.8%
CCCCNC(=O)Oc1ccc(/C(=C(/CC)Cc2ccccc2)c2ccc(OCCN3CCCCCC3)cc2)cc1,49.9%,-24.8% (active),-58.3% (active),43.3%,16.7%,61%,91.9%,-30.2% (active),34.3%,-19.3% (active)
O=C(/C=C/c1cccs1)c1ccc(Cl)nc1,106%,97.1%,95.7%,116%,119%,102%,101%,101%,100%,101%
Cc1nn(-c2ccccc2)c(Oc2ccccn2)c1-c1nc2ccccc2s1,98.6%,90.7%,103%,124%,86.1%,92.9%,115%,108%,98%,108%
Cn1cc(-c2nonc2-c2c[nH]c3ccc(Br)cc23)c2cc(Br)ccc21,23.2%,7.65% (active),39.9%,31.9%,18.2%,37.8%,22.4%,46%,66.8%,42.7%
CN1C(=O)/C(=C/c2ccc(C(=O)Nc3ncc(Cc4ccc(Cl)cc4)s3)cc2)SC1=S,47.1%,38.4%,50.9%,58%,48.3%,56.8%,33%,47.3%,67.1%,16.3%
O=C(OCc1ccc2c(Cl)cc(Cl)c(O)c2n1)n1cncn1,38.7%,18.2%,33%,59.6%,45.9%,24.1%,20%,15.7%,41.2%,20.4%
CCN1CC(=O)N(/N=C2\C(=O)Nc3ccccc32)C1=S,112%,106%,91%,88.5%,76.5%,103%,96.6%,94.1%,103%,86%
Cc1nnc(-n2c(O)cc(=O)n(-c3ccccc3)c2=S)nc1/C=C/c1ccc(N(C)C)cc1,73.7%,30.1%,63.3%,45.6%,83.3%,78.4%,62%,66%,35.3%,49.8%
